Sampled rows, rich in hits. Any-hit rate of the full collection: about 19%.
DT40 TDP1 no CPT: qHTS for Inhibitors of human tyrosyl-DNA phosphodiesterase 1 (TDP1): qHTS in cells in absence of CPT; DT40 Tdp1-/- hTDP1 cells, no CPT, ATP luminescence, 48 h; Potency, µM (highest dose often 46.2 µM), without a hit: at the top dose activity change, negative = growth inhibition, most hits filed as inhibitors; 420,000 compounds, 15% hits; also: potency is read from the fitted curve at half-maximal effect; nearly all actives have a fitted effect of over 55% in size
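Seeded 400 DT40-hTDP1 cells/well (vehicle DMSO, no 20 nM CPT); pinned compounds; ≥48 hr at 37 °C; CellTiter-Glo luminescence as viability measure.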
uPA surface inh: cell surface uPA generation inhibition; cell surface uPA generation assay, qHTS; Potency, µM (doses to about 38.3 µM), without a hit: top-dose activity change, negative = inhibition, hits mostly inhibitors; 330,000 compounds, 0.31% hits; AID 540303; active = well fitted inhibition curve with a large enough effect; inconclusive = small, poorly fitted or top-dose-only effect; inactive = no such curve, though single readings can be large or run the other way; tested in mouse RAW 264.7 cells; also: potency is read from the fitted curve at half-maximal effect; nearly all actives have a fitted effect of over 55% in size
HT1080 IDH1KD tx: HT-1080 IDH1 knockdown cell toxicity (counter line); HT-1080 IDH1 knockdown viability, ATP luminescence, 48 h; Potency, µM (doses to about 46.1 µM), without a hit: at the top dose activity, negative = toxicity, most hits filed as cytotoxic; 360,000 compounds, 2% hits; AID 686971;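 also: potency is read from the fitted curve at half-maximal effect; 0% = DMSO wells and -100% = cell-free medium wells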
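Using the IDH1-knockdown HT-1080 line run in the same batch and compound series as the NT line, viability after 48 h at 37 °C was determined by CellTiter-Glo luminescence and expressed as % activity.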
IL1B secr inh: inflammasome signaling inhibition, IL-1 beta readout. THP-1 LPS/ATP IL-1B secretion, AlphaLISA, 16 h; active compounds read low. activity change, % at 57.5 µM. 360,000 compounds, 4.7% hits; in the data active = activity change below about -50%; inconclusive = mostly about -30% to -49%
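Secreted IL-1B measured by AlphaLISA bead assay after 16 h compound exposure of THP-1 cells; compounds (final up to 57.5 uM) added 1 h before LPS (250 ng/mL) and ATP (1.25 mM) stimulation; lower signal means less secretion.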
HT1080-NT tox: kills 2HG-producing HT-1080-NT fibrosarcoma cells; Potency, µM (doses to about 46.1 µM), for the others: top-dose activity, negative = less viability, most hits filed as cytotoxic; AID 686970; HT-1080-NT fibrosarcoma viability, CellTiter-Glo ATP luminescence, 48 h; 360,000 compounds, 1.6% hits;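 also: NT is the 2HG producing partner of a matched IDH1 knockdown line; potency is read from the fitted curve at half-maximal effect; 0% = DMSO-treated cells and -100% = media-only wells without cells; nearly all actives have a fitted effect of over 55% in size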
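Read-out is CellTiter-Glo luminescence after 10 minutes at room temperature, following 48 hours' compound treatment of HT-1080-NT cells (750 cells/well, RPMI, 5% FBS, 37 degrees C).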
TDP1 cell CPT: DT40-hTDP1 cell growth loss with CPT; chicken DT40 Tdp1-/-;hTDP1 cells + 20 nM CPT, ATP luminescence, 48 h; Potency, µM (titrated, usually from 46.2 µM), for inactives: top-dose activity change, negative = growth inhibition, usual class: inhibitors; 420,000 compounds, 12% hits; AID 686979; also: potency is read from the fitted curve at half-maximal effect; nearly all actives have a fitted effect of over 55% in size
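Chicken DT40 Tdp1-/- cells complemented with human TDP1, 400 cells/well, exposed to compounds plus 20 nM camptothecin for at least 48 h at 37 C; viability read as ATP content by CellTiter-Glo luminescence.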
The depositor's hits bear a star; [ ] = remark or other dose. Unless noted, calls follow the shape of the dose curve; as a rule, active = well fitted curve in the direction sought with a large enough effect; inconclusive = small, poorly fitted or top-dose-only effect, or another doubt; inactive = no such curve, though single readings can be large; an effect the other way counts as inactive or inconclusive. Unless noted, % is scaled to controls: 0 for no effect and ±100 for the full control effect.

What do the screens show for `CCN(CC)c1ccc(NC(=O)c2cccnc2)c(C)c1`?
DT40 TDP1 no CPT: inconclusive; uPA surface inh: -10%; HT1080 IDH1KD tx: -16%; IL1B secr inh: 39; HT1080-NT tox: 2%; TDP1 cell CPT: inconclusive

Results for COCCCNCC1C(Oc2ccc(Cl)cc2)C(=O)N1c1ccccc1C (stereo not drawn) ?
DT40 TDP1 no CPT: 16µM*; uPA surface inh: -7%; HT1080 IDH1KD tx: -12%; IL1B secr inh: -76*; HT1080-NT tox: -29%; TDP1 cell CPT: inconclusive

How did CC(C)c1ccc(NC(=O)c2cccc3c2C(=O)N(C2CCCCC2)C3)cc1 do in these assays?
DT40 TDP1 no CPT: -8%; TDP1 cell CPT: 2%

Results for Cc1ccc(OCCn2c(CCNC(=O)C(C)C)nc3ccccc32)cc1 ?
DT40 TDP1 no CPT: inconclusive; uPA surface inh: -8%; HT1080 IDH1KD tx: -5%; IL1B secr inh: -14; HT1080-NT tox: -2%; TDP1 cell CPT: inconclusive

What do the screens show for `CCCC[C@@H]1CCCO[C@@](C(=O)NCc2ccccn2)(C(F)(F)F)C1`?
DT40 TDP1 no CPT: inconclusive; uPA surface inh: 12%; HT1080 IDH1KD tx: 1%; IL1B secr inh: 2; HT1080-NT tox: -1%; TDP1 cell CPT: 18µM*

Results for COc1ccc(C(CNC(=O)c2ccc(F)cc2)N2CCCC2)cc1 (stereo not drawn) ?
DT40 TDP1 no CPT: -29%; TDP1 cell CPT: -28%

What do the screens show for `Cc1cc(C)c2cc(C#N)c(NCCNC(=O)c3ccccn3)nc2c1`?
DT40 TDP1 no CPT: -9%; HT1080 IDH1KD tx: inconclusive; IL1B secr inh: -21; HT1080-NT tox: inconclusive; TDP1 cell CPT: 4%

Results for Cc1ccc(S(=O)(=O)C[C@@H]2OC[C@H](C)N2S(=O)(=O)c2ccc(C)cc2)cc1 ?
DT40 TDP1 no CPT: inconclusive; HT1080 IDH1KD tx: -19%; IL1B secr inh: 0; HT1080-NT tox: -9%; TDP1 cell CPT: inconclusive

How did CC(NC(=O)/C(C#N)=C1\N=C(NC(=O)c2cccs2)c2ccccc21)c1ccccc1 (stereo not drawn) do in these assays?
DT40 TDP1 no CPT: 16µM*; uPA surface inh: -1%; HT1080 IDH1KD tx: -14%; IL1B secr inh: 0; HT1080-NT tox: -9%; TDP1 cell CPT: inconclusive

How did COc1cccc(NC(=O)CSc2nc(O)c(C/C=C/c3ccccc3)c(=O)[nH]2)c1 do in these assays?
DT40 TDP1 no CPT: inconclusive; TDP1 cell CPT: -6%

What do the screens show for `CCOc1ccc(NC(=O)CSc2ccc(-c3cccnc3)nn2)cc1`?
DT40 TDP1 no CPT: 2%; uPA surface inh: 0%; HT1080 IDH1KD tx: -6%; IL1B secr inh: inactive; HT1080-NT tox: 13%; TDP1 cell CPT: -8%

What do the screens show for `CCOCCCNC(=O)C1CCN(c2cc(C)nc3c(-c4ccc(Cl)cc4)c(C)nn23)CC1`?
DT40 TDP1 no CPT: -13%; TDP1 cell CPT: -12%

How did Cc1ccc2nc(N3CCN(S(=O)(=O)c4ccc(C)c(Cl)c4)CC3)c(C#N)cc2c1 do in these assays?
DT40 TDP1 no CPT: 21µM*; HT1080 IDH1KD tx: inconclusive; IL1B secr inh: 10; HT1080-NT tox: inconclusive; TDP1 cell CPT: 21µM*

What do the screens show for `Cc1cc(C)n(CC(=O)Nc2ccc(F)c(F)c2)c(=O)c1C#N`?
DT40 TDP1 no CPT: 1%; TDP1 cell CPT: 0%

Results for Cc1cc(C)c(C)c(OCCNCc2ccccc2)c1 ?
DT40 TDP1 no CPT: inconclusive; uPA surface inh: -2%; HT1080 IDH1KD tx: 15µM*; IL1B secr inh: -93*; HT1080-NT tox: inconclusive; TDP1 cell CPT: inconclusive

How did O=C(Nc1ccccn1)c1ccc2ccccc2c1O do in these assays?
DT40 TDP1 no CPT: 15µM*; uPA surface inh: -4%; HT1080 IDH1KD tx: -1%; IL1B secr inh: 1; HT1080-NT tox: -21%; TDP1 cell CPT: 3%

What do the screens show for `c1ccc(-c2nc(NCCCn3ccnc3)c3oc4ccccc4c3n2)cc1`?
DT40 TDP1 no CPT: inconclusive; HT1080 IDH1KD tx: inconclusive; IL1B secr inh: -79*; HT1080-NT tox: inconclusive; TDP1 cell CPT: inconclusive

Results for COCCN1C[C@@H](CO)O[C@@H](n2cnc3c(NCCN(C)C)ncnc32)C1 ?
DT40 TDP1 no CPT: inconclusive; HT1080 IDH1KD tx: 23%; IL1B secr inh: 34; HT1080-NT tox: -4%; TDP1 cell CPT: 15%

What do the screens show for `CCCCNC(=O)C1(C)CCCCN1C(=O)c1c(F)ccc(C)c1F` (stereo not drawn)?
DT40 TDP1 no CPT: -17%; HT1080 IDH1KD tx: 19%; IL1B secr inh: 8; HT1080-NT tox: 2%; TDP1 cell CPT: 2%

How did Cc1ccc(CNC(=O)Cn2c3ncccc3c(=O)n2-c2ccc(C)cc2)cc1 do in these assays?
DT40 TDP1 no CPT: inconclusive; TDP1 cell CPT: 21µM*

Results for COc1cc(-c2nnc(SCc3ccccc3Cl)o2)cc(OC)c1OC ?
DT40 TDP1 no CPT: inconclusive; uPA surface inh: -9%; HT1080 IDH1KD tx: 10%; IL1B secr inh: -59*; HT1080-NT tox: 4%; TDP1 cell CPT: inconclusive

What do the screens show for `CSc1ccccc1C(=O)NCC(c1ccco1)N1CCCCC1` (stereo not drawn)?
DT40 TDP1 no CPT: -19%; uPA surface inh: 2%; HT1080 IDH1KD tx: inconclusive; IL1B secr inh: 14; HT1080-NT tox: 19%; TDP1 cell CPT: -3%

Assay outcomes as filed in PubChem BioAssay.
